Screening results as filed in PubChem BioAssay.
Many of the other results were omitted from the sample, so hits are more common in it than they were.
SF1 inhibitor = blocks the human nuclear receptor SF-1; inhibition, % at 10 µM; CHO-K1 Gal4-SF-1 LBD luciferase reporter; actives 0.55% (n = 65,000); Q13285; AID 525;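 active = inhibition above the mean inhibition of all tested compounds plus 3 SD, cut at about 48% in these data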
Target sequence (Q13285 whole entry, looked up, the tested form may be a part): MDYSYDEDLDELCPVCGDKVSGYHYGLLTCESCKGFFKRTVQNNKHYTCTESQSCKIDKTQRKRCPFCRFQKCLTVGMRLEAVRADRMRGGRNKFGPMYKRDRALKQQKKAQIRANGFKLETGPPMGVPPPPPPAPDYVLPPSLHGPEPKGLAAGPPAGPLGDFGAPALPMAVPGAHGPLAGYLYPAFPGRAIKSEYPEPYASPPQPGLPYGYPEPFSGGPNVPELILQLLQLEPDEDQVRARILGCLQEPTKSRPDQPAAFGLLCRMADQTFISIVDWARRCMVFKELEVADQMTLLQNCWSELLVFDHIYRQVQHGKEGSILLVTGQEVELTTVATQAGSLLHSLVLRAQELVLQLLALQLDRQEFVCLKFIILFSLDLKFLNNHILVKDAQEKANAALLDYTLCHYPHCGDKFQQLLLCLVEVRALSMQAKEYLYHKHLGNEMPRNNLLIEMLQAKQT
Hits are given with their value; 0 = inactive.

SMILES	SF1 inhibitor
COC(=O)c1ccc(C(=O)OC)c(NC(=O)CSc2nnc(-c3ccccc3Cl)o2)c1	0
O=c1[nH]c(N2CCOCC2)nc2ncn(Cc3ccccc3)c12	0
NC(=O)c1ccsc1NC(=O)COc1ccccc1	0
CCN1C(=O)c2ccccc2S(=O)c2ccc(C(=O)NCCCN3CCCC3=O)cc21 (configuration not stated)	0
CN(C1CCCCC1)S(=O)(=O)c1ccc(-n2cnnn2)cc1	0
COc1cc([C@@H]2c3cc4c(cc3[C@H](O)[C@H]3COC(=O)[C@H]23)OCO4)cc(OC)c1OC	78.2
COCCN(CCOC)S(=O)(=O)c1ccc(C(=O)Nc2nc(-c3ccncc3)cs2)cc1	0
CCn1nccc1C(=O)Nc1ccc(Cl)cc1Cl	0
c1ccc2nc(-c3nc4ccccc4o3)ccc2c1	64
Cc1ccc(NC(=O)CSC2=C(C#N)C(c3ccc4c(c3)OCO4)C3=C(CCCC3=O)N2)c(C)c1 (configuration not stated)	0
Cc1c(C(=O)N2CCCC2)oc2c1-c1[nH]ncc1CC2	0
CCOC(=O)C1CCCN(C(=O)C2CCN(S(=O)(=O)c3cnc[nH]3)CC2)C1 (configuration not stated)	0
O=C(/C=C/Nc1ccc(F)c(Cl)c1)c1ccco1	0
O=C(c1ccc(CS(=O)(=O)Cc2ccc(Cl)cc2)o1)N1CCCC1	0
COc1cccc(NC(=O)N2CCN(c3cccc(C)c3)C(C)C2)c1 (configuration not stated)	0
Clc1ccc(OCc2nn3c(-c4ccccc4)nnc3s2)c(Cl)c1	0
COC(=O)c1oc2ccc(Br)cc2c1NC(=O)c1ccccc1	0
O=C(COc1ccc(F)cc1Br)N1CCc2ccccc21	0
Cc1c(C(=O)Nc2ccccn2)oc2ccccc12	0
Cc1cc(C)nc(NCC(O)CNc2ccccc2Cl)n1 (configuration not stated)	0
CN(C(=O)c1cccc(N2C(=O)C3CC=CCC3C2=O)c1)C1CCCCC1 (configuration not stated)	0
COc1cccc(-c2nc(CS(=O)(=O)CC(=O)N3CCN(C)CC3)c(C)o2)c1	0
CCNc1nc2c(c(=O)n(C)c(=O)n2C)n1Cc1ccc(Cl)cc1	54.0
CCOC(=O)C1CCN(c2ncnc3c2cnn3-c2ccc(Cl)cc2)CC1	56
CCOC(=O)CSc1ccc2nnc(-c3cccnc3)n2n1	0
SMILES	SF1 inhibitor
CCCc1noc(-c2ccc(-c3ccccc3)cc2)n1	0
O=C(c1ccc2c(c1)OCCCO2)c1cccs1	0
COc1cc(C(=O)Oc2c(CN3CCOCC3)cc(Cl)c3cccnc23)cc(OC)c1OC	55
COCCn1c(SCCN2CCCCC2)nc2ccccc2c1=O	0
Cc1cccc(NC(=O)Nc2ccc(C#N)cc2)n1	71.1
COC(=O)CCc1c(C)nn(-c2ccccc2)c1C	0
Cc1cccc(NC(=O)c2cc3ccccc3c(=O)o2)n1	0
CCOc1cc(C(=O)CSc2nnc(CNc3ccc(Cl)cc3)o2)ccc1NC(=O)CC	56.4
CCOC(=O)N1CCC(NC(=O)c2cccc3c2C(=O)N(CCOC)C3)CC1	0
CCn1c(SCC(=O)Nc2nc(-c3ccc(C)cc3)cs2)nnc1-c1ccccc1O	0
Cc1cc(=O)[nH]c(N2CCN(Cc3ccccc3)CC2)n1	0
COc1cccc(OCCN2CCN(c3ncnc4c3cnn4-c3ccccc3)CC2)c1	0
Cc1c(C(=O)N2CCOCC2)[nH]c2c1C(=O)CC(c1ccccc1Cl)C2 (configuration not stated)	0
C=CCn1c(NCCc2ccccc2)nc2c1c(=O)n(C)c(=O)n2C	0
Fc1ccc(-c2nnc(NC3=NCCCCC3)o2)cc1	62.5
CN(C1CCS(=O)(=O)C1)S(=O)(=O)c1ccc(C2CCCCC2)cc1 (configuration not stated)	0
Cc1cccc(-n2ncc3c(N4CCOCC4)ncnc32)c1	64.6
CCN(CC)c1ccc2c(c1)CCCN2	0
CCOC(=O)N1CCC(NC(=O)C2CCCN(Cc3nc(-c4cccc(Cl)c4)oc3C)C2)CC1 (configuration not stated)	58
CC(=O)NC1(C(F)(F)F)NC(=O)N(CC(C)C)C1=O (configuration not stated)	0
O=C(Cn1nnc(-c2ccccc2)n1)OCc1csc(-c2ccccc2)n1	0
c1ccc(CN2CCN(c3ncnc4c3[nH]c3ccccc34)CC2)cc1	49.7
CCOC(=O)C1CCN(C(=O)c2ccc(Cl)c(S(=O)(=O)N3CCOCC3)c2)CC1	0
COc1ccc2c(c1)CCc1c(C(=O)NC3CCCCC3)noc1-2	0
CN(C)CC(C(=O)c1ccccc1)c1ccccc1 (configuration not stated)	68.1
SMILES	SF1 inhibitor
O=C(NCCc1ccccc1)c1noc2c1CCCCC2	0
CCC(C)[C@H](NC(=O)NCc1cccs1)C(=O)O (some centres not stated)	0
O=C(CCCC(=O)N(CC(=O)NC1CCCCC1)Cc1ccc2c(c1)OCO2)Nc1ccccn1	0
COc1ccccc1NC(=O)CSc1nnc(-c2ccc(C)cc2)o1	0
Cc1ccc2nc3c(cc(C#N)c(=O)n3CC3CCCO3)c(=O)n2c1 (configuration not stated)	0
c1ccc(-n2nnc3c(N4CCOCC4)ncnc32)cc1	52.3
Cc1ccc2oc3c(c(=O)c2c1)C(c1cccc(O)c1)N(c1ccccn1)C3=O (configuration not stated)	0
CCOC(=O)c1sc2ncn(CC(=O)N(CC)CC)c(=O)c2c1C	0
CCOC(=O)N1CCN(S(=O)(=O)c2ccc3c(c2)CCN3C(=O)CC)CC1	0
O=S1(=O)C=C(Sc2nnc(-c3ccccc3)o2)c2ccccc21	65.6
CCO/C=C/C(O)(CNC(=O)COc1ccccc1F)C(F)(F)F (configuration not stated)	0
CCSCCOC(=O)C1=C(C)NC(=O)NC1c1cc(OC)ccc1OC (configuration not stated)	0
COc1cc(C2Nc3cccc4cccc(c34)N2)cc(OC)c1OC(C)=O	82.3
c1ccc2c(c1)CCN(c1ncnc3c1[nH]c1ccccc13)C2	85.7
CCCCN1CC(C(=O)NC2CCCCC2)CC1=O (configuration not stated)	0
CC(C)CCn1c(Sc2nc3ccccc3s2)nc2c1c(=O)[nH]c(=O)n2C	0
CSCC[C@H](NC(=O)NCCC1=CCCCC1)C(=O)O	0
O=C(NCc1ccc(N2CCCC2=O)cc1)c1cn(Cc2ccccc2)nn1	0
COc1ccc(CNC(=O)C2CCCN(S(=O)(=O)c3cnc[nH]3)C2)cc1 (configuration not stated)	0
CCOC(=O)C1CCN(C(=O)CC(NS(=O)(=O)c2ccc(OC)cc2)C(C)C)CC1 (configuration not stated)	0
Cn1c(=O)c2c(nc(SCCN3CCOCC3)n2Cc2ccc(Cl)cc2)n(C)c1=O	0
COc1c(C)cccc1C(=O)Nc1ccc(CN2CCOCC2)cc1	0
CCC(C)NC(=O)CCNS(=O)(=O)c1ccc(Br)cc1 (configuration not stated)	0
O=C(c1ccc(Cn2cc(Br)cn2)o1)n1cccn1	0
O=C(Cn1ccsc1=NC(=O)c1ccco1)c1ccccc1	0
SMILES	SF1 inhibitor
CCOC(=O)C1=C(C)Nc2ncnn2C1/C=C/c1ccccc1 (configuration not stated)	0
COc1ccc(-c2cc3nc4n(c(=O)c3s2)CCC4)cc1	78.2
Cc1cccc2[nH]c(-c3ccc(NC(=O)c4ccco4)cc3)nc12	0
O=C1c2ccccc2NC(c2cnc3ccccc3n2)N1O (configuration not stated)	0
CCOC(=O)C1CCN(S(=O)(=O)c2c(C)[nH]c(=O)[nH]c2=O)CC1	0
COc1cc(C(=O)Nc2nnc(-c3sccc3C)s2)cc(OC)c1OC	0
CCOC(=O)c1ccc(NC(=O)CSCc2ccco2)cc1	0
CCOC(=O)N1CCC(NC(=O)c2cnn3c(C(F)(F)F)cc(-c4cccc(OC)c4)nc23)CC1	0
Cc1ccc(N=Cc2ccc[nH]2)c(O)c1	0
